Holding throughout (format): functional
Assay [1] relates to Plasmodium falciparum. Kind of assay: GSK_TCMDC: Inhibition of Plasmodium falciparum 3D7 in whole red blood cells, using parasite LDH activity as an index of growth. Test compounds present at 2uM.
Assay [2] concerns Plasmodium falciparum. Kind of assay: GSK_TCMDC: Inhibition of Plasmodium falciparum Dd2 in whole red blood cells, using parasite LDH activity as an index of growth. Test compounds present at 2uM.
A further assay deals with HepG2. Kind of assay: GSK_TCMDC: Percent inhibition of human HepG2 cell line. Test compounds present at 10uM.

In general, Inhibition refers to the share of the control response that was lost under treatment. Read a low Inhibition as little suppression. With `O=C(Nc1ccc(C(=O)N2CCN(CCN3CCN(c4cccc(C(F)(F)F)c4)CC3)CC2)cc1)c1ccc(C(F)(F)F)cc1`, the results for the Inhibition in the assay with Plasmodium falciparum [1], in the assay on Plasmodium falciparum [2] and with HepG2 were 95%, 28% and 39%, respectively.
`COc1cc(C(=O)NCc2nn(CCN3CCC(N4CCCC4)CC3)cc2-c2ccc(Cl)c(Cl)c2)cc(OC)c1OC`: the Inhibition in the assay with Plasmodium falciparum [1] is recorded as 97%; in the assay on Plasmodium falciparum [2] it was 0%; in the assay with HepG2 it was 16%.
For `Oc1ccc2[nH]c(-c3cccc(F)c3)nc2c1CN1CCCC1`, the results for the Inhibition with Plasmodium falciparum [1], with Plasmodium falciparum [2] and with HepG2 were 100%, 47% and 0%, respectively.
Regarding `CCCCc1cc(NCc2ccncc2)nc(Nc2ccccc2)n1`, the Inhibition with Plasmodium falciparum [1] was 96%; in the assay with Plasmodium falciparum [2], 4%; in the assay on HepG2, 0%.
Consider `COc1cccc(-c2csc(C(=O)NCC3CCN(Cc4ccc(C(C)C)cc4)C3)c2)c1.O=C(O)C(F)(F)F` (stereo not drawn), for which the Inhibition turned out to be 86% in the assay on Plasmodium falciparum [1], 9% in the assay with Plasmodium falciparum [2] and 35% with HepG2.
Take `O=[N+]([O-])c1cccc(NC(=S)N2CCCN(Cc3ccc(F)cc3F)CC2)c1`: the Inhibition with Plasmodium falciparum [1] stood at 99%; in the assay with Plasmodium falciparum [2], 98%; in the assay with HepG2, 5%.
For `CC(=O)Nc1ccc(CN2CCC(NC(=O)c3cc(-c4ccc(N(C)C)cc4)cs3)C2)cc1.O=C(O)C(F)(F)F` (stereo not drawn), the Inhibition with Plasmodium falciparum [1] is recorded as 83%; in the assay with Plasmodium falciparum [2], 1%; with HepG2, 15%.
In the case of `O=C(/C=C/c1ccc(Cl)c(Cl)c1)NCCCCCN1CCC(NC(=S)Nc2cccc(Cl)c2)CC1`, the Inhibition in the assay with Plasmodium falciparum [1] is given as 99%; in the assay with Plasmodium falciparum [2], 43%; in the assay on HepG2, 24%.
Regarding `CS(=O)(=O)CCNCc1nc(-c2ccc3ncnc(Nc4ccc(OCc5ccccc5)c(Cl)c4)c3c2)cs1.Cl`, the Inhibition with Plasmodium falciparum [1] was 99%; with Plasmodium falciparum [2] it was 55%; in the assay with HepG2 it was 13%.
Take `COc1cc(NC(=O)c2ccc3c(=O)n(Cc4ccccc4)c(=S)[nH]c3c2)cc(OC)c1OC`: the results for the Inhibition in the assay on Plasmodium falciparum [1], with Plasmodium falciparum [2] and in the assay with HepG2 were 94%, 47% and 6%, respectively.
As for `COc1ccc(-c2nc(-c3ccc([N+](=O)[O-])cc3)no2)cc1OC`, the figures for the Inhibition in the assay on Plasmodium falciparum [1], in the assay on Plasmodium falciparum [2] and with HepG2 were 96%, 0% and 14%, respectively.
With `CCNc1cc(C)nc(Nc2ccc(F)cc2)n1`, the Inhibition was 100% in the assay with Plasmodium falciparum [1], 57% in the assay with Plasmodium falciparum [2] and 1% with HepG2.
`Cc1cccc2nc(-c3ccc(-c4ccc(CN5CCCC(O)C5)cc4)s3)[nH]c12.O=C(O)C(F)(F)F` (stereo not drawn): the Inhibition with Plasmodium falciparum [1] was 100%; with Plasmodium falciparum [2], 29%; in the assay on HepG2, 38%.
Consider `COc1ccccc1-c1cc(C(=O)N2CCN(S(=O)(=O)c3ccc(C)cc3)CC2)[nH]n1`, for which the Inhibition in the assay with Plasmodium falciparum [1] is 88%; with Plasmodium falciparum [2], 88%; with HepG2 it was 0%.
Consider `CC(=O)c1cccc(Nc2nc3ccc(OCc4cc(Cl)cc(Cl)c4)c(C#N)c3[nH]2)c1`, for which the Inhibition in the assay on Plasmodium falciparum [1] is reported as 86%; in the assay on Plasmodium falciparum [2], 45%; with HepG2, 29%.
For `Cc1cccc2nc(-c3ccc(-c4ccc(CNCCc5ccncc5)cc4)cc3)[nH]c12.O=C(O)C(F)(F)F`, the Inhibition with Plasmodium falciparum [1] turned out to be 100%; with Plasmodium falciparum [2] it was 98%; with HepG2, 34%.
The like results for `O=C(/C=C/c1ccc(Cl)c(Cl)c1)NCCCCCN1CCC(n2c(=O)[nH]c3ccccc32)CC1` were, in that order, 97%, 0% and 38%.
As to `O=C(Nc1ccc(Cl)cc1)Nc1ccc(OCC(O)CN2CCCCC2)cc1` (stereo not drawn), the Inhibition stood at 83% with Plasmodium falciparum [1], 13% in the assay with Plasmodium falciparum [2] and 18% with HepG2.
The like results for `CN1CCN(S(=O)(=O)c2cccc(Nc3nccc(N(C)c4ccc5c(c4)nc(NC(=O)c4cccs4)n5C)n3)c2)CC1` were, in that order, 99%, 59% and 25%.
With `C/C(=C\C(=O)NC1CC1)c1ccccc1OCc1ccccc1`, the Inhibition in the assay with Plasmodium falciparum [1] was 90%; with Plasmodium falciparum [2], 1%; in the assay with HepG2, 3%.
As to `CN1CCN(Cc2nc(-c3ccc4c(Nc5ccc(F)c(O)c5)ccnc4c3)cs2)CC1`, the Inhibition in the assay on Plasmodium falciparum [1] is 100%; with Plasmodium falciparum [2], 100%; with HepG2, 0%.
As to `COc1nc(NCC(C)C)nc(Oc2ccc(=O)n(Cc3ccccc3)n2)n1`, the Inhibition is on record as 97% in the assay on Plasmodium falciparum [1], 93% in the assay on Plasmodium falciparum [2] and 1% with HepG2.
As for `CC(C)N(Cc1ccc(-c2ccc(C(F)(F)F)cc2)cc1)C(=O)Cn1c(SCc2cccc(F)c2F)cc(=O)c2cc(CN3CCCCC3)ccc21.Cl`, the figures for the Inhibition with Plasmodium falciparum [1], in the assay with Plasmodium falciparum [2] and in the assay on HepG2 were 100%, 59% and 97%, respectively.
`Cc1ccc(NC(=O)c2ccc3ncccc3c2)cc1OC1CCN(Cc2ccsc2)CC1.O=C(O)C(F)(F)F`: the values for the Inhibition in the assay on Plasmodium falciparum [1], in the assay with Plasmodium falciparum [2] and in the assay on HepG2 were 93%, 29% and 21%, respectively.
Consider `COc1cc2c(cc1C(F)(F)F)N(C(=O)Nc1cc(F)cc(-c3cccnn3)c1)CC2`, for which the Inhibition was 90% in the assay on Plasmodium falciparum [1], 34% in the assay with Plasmodium falciparum [2] and 21% in the assay with HepG2.
For `O=C(NCCN1CCC(c2ccncc2)CC1)c1cccc(Nc2nccc(Nc3ccc(Oc4ccccc4)cc3)n2)c1`, the Inhibition in the assay on Plasmodium falciparum [1] amounted to 100%; in the assay with Plasmodium falciparum [2], 91%; in the assay with HepG2, 60%.
For `CCn1c(-c2nonc2N)nc2cnc(Oc3cccc(NC(=O)c4ccc(OCCCN5CCCCC5)cc4)c3)cc21`, in that order: 90%, 12% and 38%.
For `CN1CCN(CCCNCc2ccccc2-c2cccc(CNCc3ccc4c(c3)OCO4)c2)CC1.O=C(O)C(F)(F)F`, in that order: 100%, 7% and 34%.
Turning to `CC(C)CCN1CCCN(Cc2cccc(NC(=O)c3ccc(-c4ccccc4)cc3)c2)CC1.O=C(O)C(F)(F)F`, the Inhibition in the assay with Plasmodium falciparum [1] is listed as 92%; with Plasmodium falciparum [2], 21%; in the assay on HepG2, 27%.
As to `CC(=O)Nc1nc(N)c2c(ccc3c2ccn3CC(C)C)n1`, the Inhibition in the assay with Plasmodium falciparum [1] is 94%; with Plasmodium falciparum [2], 78%; in the assay on HepG2, 66%.
For the compound `CCCN(CCC)C(=S)N/N=C1/C(=O)Nc2ccccc21`, the results for the Inhibition in the assay with Plasmodium falciparum [1], in the assay on Plasmodium falciparum [2] and in the assay with HepG2 were 97%, 86% and 28%, respectively.

For the origin of these results see ChEMBL document CHEMBL1157539, “Thousands of chemical starting points for antimalarial lead identification” (Nature, 2010).
